Reference: PubChem BioAssay AID1903 (Southern Research Specialized Biocontainment Screening …, 2009)
Screen size: about 310,000 compounds; about 1,200 (0.39%) were called active. How the calls were made is not given here. Not all results are given here. Entries with a potency or affinity are not part of this list.

Molecular target: Large T antigen (Simian virus 40) (UniProt P03070)
Assay: SV40 large T antigen inhibitors, biochemical (AID 1903)
Conditions: SV40 large T antigen ATPase/helicase inhibition assay; at 20 µM; stronger effect = higher value

Large T antigen (Simian virus 40), sequence (P03070 whole entry, looked up): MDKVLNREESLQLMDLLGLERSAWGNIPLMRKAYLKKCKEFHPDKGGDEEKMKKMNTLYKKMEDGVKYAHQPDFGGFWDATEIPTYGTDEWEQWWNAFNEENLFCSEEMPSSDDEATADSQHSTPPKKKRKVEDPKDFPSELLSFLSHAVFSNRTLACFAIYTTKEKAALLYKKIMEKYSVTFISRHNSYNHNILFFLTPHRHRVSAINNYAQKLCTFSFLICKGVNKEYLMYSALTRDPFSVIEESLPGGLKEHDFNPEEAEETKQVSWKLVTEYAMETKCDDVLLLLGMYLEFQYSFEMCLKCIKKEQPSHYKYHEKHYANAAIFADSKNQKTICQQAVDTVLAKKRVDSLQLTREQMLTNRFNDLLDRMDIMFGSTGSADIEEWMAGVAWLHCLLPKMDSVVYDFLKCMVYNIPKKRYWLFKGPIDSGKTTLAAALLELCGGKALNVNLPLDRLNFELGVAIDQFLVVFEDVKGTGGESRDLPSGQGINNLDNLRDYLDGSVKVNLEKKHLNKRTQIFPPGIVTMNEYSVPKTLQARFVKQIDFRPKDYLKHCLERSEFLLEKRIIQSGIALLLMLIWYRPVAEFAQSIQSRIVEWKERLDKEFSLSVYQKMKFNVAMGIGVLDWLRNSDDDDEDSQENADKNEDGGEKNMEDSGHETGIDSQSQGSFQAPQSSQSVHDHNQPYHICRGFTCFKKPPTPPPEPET

inhibition, inactive:
Cc1ccc(O)c(Nc2c3ccccc3nc3ccccc23)c1 12.6%
O=C(O)c1cccc(Nc2c3ccccc3nc3ccccc23)c1 -9.05%
CCCCNC(=O)OCCNC(=O)NC 7.67%
COc1ccc(N2CCC(CNC(=S)Nc3cc(C)ccc3C)C2)cc1 (stereo not drawn) 36.6%
COc1ccc(N2CCN(C(=S)Nc3cc(C)ccc3C)CC2)cc1 3.41%
COc1ccc(NC(=S)NCC2CCN(c3ccc(OC)cc3)C2)cc1 (stereo not drawn) 36.1%
COc1ccc(N2CCC(CNC(=S)Nc3cc(C)cc(C)c3)C2)cc1 (stereo not drawn) 28.6%
COc1ccc(N2CCC(CNC(=S)Nc3cccc(C)c3)C2)cc1 (stereo not drawn) 21.4%
COc1ccc(N2CCN(CC(=O)Nc3c(C)cc(C)cc3C)CC2)cc1 24%
Nc1nnnn1CC(=O)N/N=C/C=C/c1ccccc1 13.8%
CC(C)N=C(Nc1ccccc1)c1cccnc1 -1.87%
Cc1snc(SCc2ccc(F)cc2)c1C#N 10.8%
COc1ccc(NC(=O)c2ccc(-n3cnnn3)cc2)c([N+](=O)[O-])c1 -1.81%
O=C1CSC(=S)N1c1cccc(Br)c1 9.66%
O=C1c2c([N+](=O)[O-])cc([N+](=O)[O-])cc2S(=O)N1Cc1ccccc1 (stereo not drawn) 11.3%
O=c1c2c([N+](=O)[O-])cc([N+](=O)[O-])cc2nc2ccccn12 9.53%
CC1CCCC(C)N1C(=O)COC(=O)c1ccc2c(c1)OCO2 (stereo not drawn) -2.3%
Cc1ccc(S(=O)(=O)N2CCN(C(=O)COC(=O)CCOc3cc(C)ccc3C)CC2)cc1 7.19%
COc1ccccc1OCC(=O)N1CCNC1=O 12%
O=C1NC(=S)N/C1=C/c1ccc2c(c1)OCO2 11.6%
O=Cc1ccc2c(c1)CCN2Cc1ccccc1 3.42%
O=C(O)c1cc(NS(=O)(=O)c2ccc3ccccc3c2)ccc1O 25.9%
O=C(O)c1cccc(S(=O)(=O)Nc2ccc3[nH]c(=O)[nH]c3c2)c1 -8.06%
O=C(O)c1cccc(S(=O)(=O)Nc2ccc3c(c2)OCO3)c1 15.8%
CC(=O)c1c(C)oc2ccc(NS(=O)(=O)c3ccc(O)c(C(=O)O)c3)cc12 20.5%
C=CCN(c1ccccc1)S(=O)(=O)c1cccc(C(=O)NNC(=O)c2ccccc2O)c1 7.21%
CC(C)c1nc(SCC(=O)Nc2ccc3c(c2)OCCO3)c2c(=O)n(C)c(=O)n(C)c2n1 3.08%
Cc1c(NC(=O)/C(C#N)=C/c2ccc(-c3cc(Cl)ccc3Cl)o2)c(=O)n(-c2ccccc2)n1C 0.645%
C/C(=N\Nc1nc(N)cc(Cl)n1)c1ccc(F)cc1 1.42%
CSc1cccc(CNC(=O)C2CCC(=O)N(CCc3ccccn3)C2)c1 (stereo not drawn) 25.2%
Cc1ccc(-c2ccc(=O)n(CC(=O)NCCN3C(C)CCCC3C)n2)cc1 (stereo not drawn) 0.56%
COc1ccccc1N(CC(=O)NCc1ccccc1C)S(=O)(=O)c1ccc(C)cc1 2.07%
Cc1ccc2c(c1)/C(=C/c1ccco1)C(=O)N2 -3.2%
O=C1Nc2ccccc2Nc2ncccc21 -0.98%
COc1cc(C(=O)O)c2c(c1C)OC(=O)c1c(C)cc(O)c(C=O)c1O2 5.23%
COc1cc(C)c2c(c1C=O)Oc1c(c(C)c(O)c3c1C(O)OC3=O)OC2=O (stereo not drawn) 20%
Cc1ccccc1NC(=O)NC1(C(=O)N2CCN(C)CC2)CCCCC1 8.19%
COc1cc(OC)cc(C(=O)N/N=C/c2ccc(OC)c(COc3ccc(F)cc3)c2)c1 -6.49%
CC(=O)Nc1ccc(Nc2nnc(-c3ccc(C)c(S(=O)(=O)NCCO)c3)c3ccccc23)cc1 10.9%
Cc1ccc(-c2nnc(Nc3cccc(O)c3)c3ccccc23)cc1S(=O)(=O)NCCO 34.4%
Cc1cnc(NCCc2ccccc2)s1 7.89%
O=C(CSc1nncc2ccccc12)Nc1cccc(C(=O)O)c1 27.1%
CN(CC(=O)Nc1ccc(F)cc1)C(=O)COc1ccc([N+](=O)[O-])cc1Cl 0.38%
C[C@@H]1O[C@@H](O[C@H]2[C@H](Oc3cc(O)c4c(c3)OC(c3ccc(O)cc3)CC4=O)O[C@H](CO)[C@@H](O)[C@@H]2O)[C@H](O)[C@H](O)[C@H]1O (stereo partly drawn) 34%
C[C@@H]1O[C@@H](O[C@H]2[C@H](Oc3cc(O)c4c(c3)O[C@H](c3ccc(O)cc3)CC4=O)O[C@H](CO)[C@@H](O)[C@@H]2O)[C@H](O)[C@H](O)[C@H]1O 25.7%
CC(C)Oc1ccc(CN2CCCC(CO)(Cc3ccc(F)cc3)C2)cc1 (stereo not drawn) 6.25%
Cc1nn(-c2ccccc2)c2sc(C(=O)NCCN3CCOCC3)cc12 16.1%
O=C1NN(c2cccc(Br)c2)C(=O)/C1=C\c1ccc(N2CCOCC2)cc1 8.36%
O=C1NN(c2cccc(Br)c2)C(=O)/C1=C\c1ccccc1 26.7%
O=C(NCc1ccccc1)C1CC(=O)N(c2ccc(OCC(=O)N3CCCC3)cc2)C1 (stereo not drawn) 5.81%
COc1ccccc1N(CC(=O)NCc1ccco1)S(C)(=O)=O 15.8%
CN(C)c1cc(Nc2cccc(O)c2)c([N+](=O)[O-])c2nonc12 16.9%
Cc1c(Nc2cc(Cl)c3nonc3c2[N+](=O)[O-])c(=O)n(-c2ccccc2)n1C 26.5%
CN(C)c1cc(Nc2ccc(O)cc2)c([N+](=O)[O-])c2nonc12 14.7%
O=[N+]([O-])c1c(Nc2ccccc2O)cc(Cl)c2nonc12 29.4%
O=C(O)c1cccc(Nc2ccc3nonc3c2[N+](=O)[O-])c1 10.9%
O=[N+]([O-])c1c(Nc2ccccn2)cc(Cl)c2nonc12 27.4%
O=C(O)c1cccc(Nc2cc(Cl)c3nonc3c2[N+](=O)[O-])c1 20.1%
O=C(O)c1ccccc1Nc1cc(Cl)c2nonc2c1[N+](=O)[O-] 33.3%
O=C(O)c1cnc(-c2ccccc2)nc1Sc1ccc(Cl)cc1 12.4%
CCOc1ccc(C(c2nnnn2C(C)(C)C)N2CCN(C(=O)c3ccco3)CC2)cc1 (stereo not drawn) 4.34%
CC(NS(=O)(=O)c1ccc(F)cc1)C(c1cccs1)N1CCOCC1 (stereo not drawn) -5.54%
COC(=O)c1ccccc1NC(=O)CCCCCn1nnc2ccccc2c1=O 26.9%
COc1cccc(CN(C)CC(=O)NCc2ccc(F)cc2)c1OC -3.04%
CC(=O)Oc1ccc(-c2cccc(C(=O)Oc3ccccc3)c2)cc1 -7.54%
CCN(CC)S(=O)(=O)c1ccc(NC(=O)COC(=O)CCc2cc(OC)c(OC)c(OC)c2)cc1 0.42%
O=[N+]([O-])c1ccccc1NCCOc1ccccc1 5.2%
COC(=O)c1ccccc1NC(=O)C/C(C)=N/NC(=O)CC#N 6.52%
CC(C)C[C@H](NC(=O)Nc1cccc(Cl)c1)C(=O)O 10.3%
O=C(CN1CCOCC1)Nc1ccccc1Cl 8.91%
O=C(N/N=C/c1ccc(-c2cccc([N+](=O)[O-])c2)o1)c1ccccc1O 2.92%
NC(N)=N/N=C/c1cc([N+](=O)[O-])ccc1O 9.25%
O=C(N/N=C/c1ccc(O)cc1O)C1CC1 33.4%
NC(=O)N/N=C/c1ccc(-c2ccc([N+](=O)[O-])cc2)o1 12.1%
CCCCn1c(N)c(N(CC(C)C)C(=O)C2CCN(S(=O)(=O)c3ccc(Cl)cc3)CC2)c(=O)[nH]c1=O 11.5%
O=C(NCC1CCCCC1)c1cccnc1 11.1%
O=C(NCCO)C(=O)Nc1cc2c3c(c1)CC(=O)N3CCC2 7.7%
CCCC(=O)Nc1cc2c3c(c1)CC(=O)N3CCC2 8.54%
Nc1ccc(Nc2ccccc2)c(Cl)c1 19.8%
Cc1ccc(Nc2ccc(C(=O)O)cc2N)cc1 -4.88%
Cc1cc(C)cc(Nc2ccc(C(=O)O)cc2N)c1 23.9%
Cc1ccc(Nc2ccc(N)cc2S(=O)(=O)O)cc1 21.6%
CC(=O)c1c(NCCc2ccccc2)cc(C)oc1=O -0.81%
CCC(OC(=O)c1cccs1)C(=O)NCc1ccco1 (stereo not drawn) 8.42%
Cc1c(Cl)cccc1NC(=O)NC1CCCCC1 2.26%
CCc1cccc2c(C(=O)CSc3nncn3-c3ccccc3OC)c[nH]c12 2.74%
COc1cccc(-n2cc(C(=O)NCCCOC(C)C)c3ccccc3c2=O)c1 11.2%
O=C(/C=C/c1ccc(O)c(O)c1)OC(Cc1ccc(O)c(O)c1)C(=O)O (stereo not drawn) 4.28%
O=C(/C=C/c1ccc(O)c(O)c1)OCCc1ccccc1 37.9%
CN(CCCNS(=O)(=O)c1cccc2cccnc12)Cc1ccccc1 -0.29%
O=C(Cn1c(=O)n(Cc2ccco2)c(=O)c2c3c(sc21)CCCCC3)c1ccccc1 49.4%
O=C(Cn1c(=O)n(Cc2ccco2)c(=O)c2c3c(sc21)CCCCC3)Nc1ccccc1 51.6%
CN1C(=O)C(CC(=O)NC2CCCCC2)N(C)C1=O (stereo not drawn) -7.63%
